# Data taken from the supplement of paper PMC9844399.
# Where a name gives a salt, the structure may show the parent alone.
# System: HeLa
# Test: nuclear count per well, robust Z-score vs DMSO; higher = more cells (less toxicity)
# Conditions: 10 µM; 6 h
# 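Note: Hoechst-stained nuclei counted by automated confocal imaging of four fields per well in 384-well plates, with the robust Z-score based on the per-plate DMSO median and robust SD.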
row,Structure (SMILES),nuclear count per well
1,CCCCCCCCCCCCC/C=C/[C@@H](O)[C@H](CO)NC(=O)CCCCCCC [C8 Ceramide],-0.0493
2,COc1c(C)c2c(c(O)c1C/C=C(\C)CCC(=O)OCCN1CCOCC1)C(=O)OC2 [Mycophenolate Mofetil],-0.0821
3,CCCCCCCC/C=C\C/C=C\C/C=C\CCCC(=O)O [Mead acid (20:3 n-9)],0.463
4,Nc1nc(Cl)nc2c1ncn2[C@@H]1O[C@H](CO)[C@@H](O)[C@@H]1F [Clofarabine],-0.461
5,C=C(CC)C(=O)c1ccc(OCC(=O)O)c(Cl)c1Cl [Ethacrynic Acid],-0.247
6,Cc1cccc(Nc2ccccc2C(=O)O)c1C [Mefenamic acid],-0.176
7,COc1cccc2c1C(=O)c1c(O)c3c(c(O)c1C2=O)C[C@@](O)(C(=O)CO)C[C@@H]3O[C@H]1C[C@H](N)[C@@H](O)[C@H](C)O1,-8.97
8,O=C(O)CNC(=O)C(CS)Cc1ccccc1 (stereo not given) [Thiorphan],-0.172
9,N#Cc1c(O)c2c(-c3ccc(-c4ccccc4O)cc3)csc2[nH]c1=O,0.386
10,CN(C)CCCOc1nn(Cc2ccccc2)c2ccccc12 [Benzydamine hydrochloride],-1.28
11,NC(=O)NO [Hydroxyurea],-0.528
12,COc1ccc(Cl)cc1C(=O)NCCc1ccc(S(=O)(=O)NC(=O)NC2CCCCC2)cc1 [Glibenclamide],-0.32
13,C/C(=C\C(=O)OCCCCCCCCC(=O)O)C[C@@H]1OC[C@H](C[C@@H]2O[C@H]2[C@@H](C)[C@H](C)O)[C@@H](O)[C@H]1O [Mupirocin],-1.07
14,CCOC(=O)c1ccc(C#Cc2ccc3c(c2)C(C)(C)CCS3)nc1 [Tazarotene],0.0225
15,COC(=O)[C@@H]1CC2=CC(=O)CC[C@]2(C)[C@@]23O[C@@H]2C[C@@]2(C)[C@@H](CC[C@@]24CCC(=O)O4)[C@H]13 [Eplerenone],0.279
16,CN1C(CCl)Nc2cc(Cl)c(S(N)(=O)=O)cc2S1(=O)=O (stereo not given) [Methyclothiazide],0.529
17,CC(C)[C@H](NC(=O)CNC(=O)OC(C)(C)C)C(=O)N[C@H](C=O)C(C)C,0.605
18,CC(C)NCC(O)COc1cccc2ccccc12 (stereo not given),-0.464
19,CC[C@@H]1/C=C(\C)C[C@H](C)C[C@H](OC)[C@H]2O[C@@](O)(C(=O)C(=O)N3CCCC[C@H]3C(=O)O[C@H](/C(C)=C/[C@@H]3CC[C@H](Cl)[C@H](OC)C3)[C@H](C)[C@@H](O)CC1=O)[C@H](C)C[C@@H]2OC [Pimecrolimus],0.66
20,COCCc1ccc(OCC(O)CNC(C)C)cc1 (stereo not given) [Metoprolol Tartrate],0.277

row,Structure (SMILES),nuclear count per well
1,CCCc1cc(=O)[nH]c(=S)[nH]1 [Propylthiouracil],0.735
2,CC=CC1=C(C(=O)O)N2C(=O)[C@@H](NC(=O)[C@H](N)c3ccc(O)cc3)[C@H]2SC1 [Cefprozil],1.85
3,CO[C@H]1/C=C/O[C@@]2(C)Oc3c(C)c(O)c4c(O)c(cc(O)c4c3C2=O)NC(=O)/C(C)=C\C=C\[C@H](C)[C@H](O)[C@@H](C)[C@@H](O)[C@@H](C)[C@H](OC(C)=O)[C@@H]1C [Rifamycin SV sodium salt],-0.341
4,CCCCCC(O)C=CC1C2CC(CO2)C1CC=CCCCC(=O)O (stereo not given),-2.84
5,Clc1ccc(COC(Cn2ccnc2)c2ccc(Cl)cc2Cl)cc1 (stereo not given) [Econazole nitrate],0.426
6,OC[C@H]1O[C@@H](n2cnc3c2N=CNC[C@H]3O)C[C@@H]1O [Pentostatin],0.586
7,OCc1cc(C(O)CNCCCCCCOCCCCc2ccccc2)ccc1O (stereo not given) [Salmeterol],0.768
8,CC(/C=C/c1cccc(Oc2ccc(F)cc2)c1)N(O)C(N)=O (stereo not given),0.056
9,CCC(C)SSc1ncc[nH]1 (stereo not given),-0.451
10,CCCCCCCCCCCCCCCC(=O)OCC(COP(=O)(O)O)OC(=O)CCCCCCCCCCCCCCC (stereo not given) [Dipalmitoylphosphatidic acid],0.0871
11,Nc1ccc(S(=O)(=O)c2ccc(N)cc2)cc1 [Dapsone],1.25
12,CC(=O)NO [Acetohydroxamic Acid],0.402
13,CCCOc1ccc(C(=O)OCCN(CC)CC)cc1N,-0.434
14,O=c1[nH]c2ccccc2c2ccccc12 [6(5H)-Phenanthridinone],1
15,CCCCCOc1ccc(-c2cc(-c3ccc(C(=O)N[C@H]4C[C@@H](O)[C@@H](O)NC(=O)[C@@H]5[C@@H](O)[C@@H](C)CN5C(=O)[C@H]([C@H](O)CC(N)=O)NC(=O)[C@H]([C@H](O)[C@@H](O)c5ccc(O)c(OS(=O)(=O)O)c5)NC(=O)[C@@H]5C[C@@H](O)CN5C(=O)[C@H]([C@@H](C)O)NC4=O)cc3)no2)cc1 [Micafungin],-0.967
16,CCCCC/C=C\C/C=C\C/C=C\C/C=C\CCCC(=O)O[C@H](COCCCCCCCCCCCCCCCC)COP(=O)([O-])OCC[N+](C)(C)C [Arachidonoyl-PAF],0.0986
17,CN(CCOc1ccc(NS(C)(=O)=O)cc1)CCc1ccc(NS(C)(=O)=O)cc1 [Dofetilide],0.696
18,N[C@@H]1[C@H]2CN(c3nc4c(cc3F)c(=O)c(C(=O)O)cn4-c3ccc(F)cc3F)C[C@@H]12 [Trovafloxacin mesylate],-0.169
19,CCOC(=O)[C@H](CCc1ccccc1)N[C@@H](C)C(=O)N1[C@H](C(=O)O)C[C@H]2CCCC[C@@H]21 [Trandolapril],-0.645
20,OC[C@@H](O)[C@@H](O)[C@H](O)[C@H](O)CO [Mannitol],-0.686
